“And” between values parts separate entries of the source, which are not always exact repeats. Equal entries are not always repeated. Inconclusive results are not listed. Entries that show only a call come without a potency. Some structures have more than one record in an assay (separate samples or runs), and their calls can disagree. The source made the active and inactive calls. The call rests on the fitted dose curve; in most records, active means well fitted curve in the direction sought with a large enough effect in the repeat runs; inconclusive means weak or mixed curves; inactive means no such curve, though single readings can be large; an effect the other way counts as inactive or inconclusive.
How the values were obtained:
[1] = Human pregnane X receptor (PXR) small molecule agonists, qHTS cell viability counter screen (AID 1346977); further: nearly all actives have a fitted effect of over 50% in size
How it was run: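 Measures live-cell protease fluorescence (CellTiter-Fluor) in PXR-Luc HepG2 cells treated 24hr with compounds at 37C. Cells had 5hr to attach before pin transfer of DMSO solutions.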

[2] = Caspase-3/7 induction in HepG2 cells by small molecules, qHTS assay (AID 1346978); further: nearly all actives have a fitted effect of over 15% in size; further: potency means the concentration at half of the fitted maximal effect
How it was run: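 Caspase-3/7 induction was measured by Caspase-Glo 3/7 luminescence (30 min, room temperature) after a 17 hr compound exposure of wild-type HepG2 cells seeded at 2,000 per well and pre-incubated 5 hr.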

[3] = Caspase-3/7 induction in CHO-K1 cells by small molecules, qHTS cell viability counter screen (AID 1346979); further: nearly all actives have a fitted effect of over 35% in size; further: potency means the concentration at half of the fitted maximal effect
How it was run: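 In the same wells as the caspase read, viability of compound-treated wild-type CHO-K1 cells was assessed using CellTiter-Fluor, added after 16hr at 37C and measured by fluorescence following 1hr further incubation.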

[4] = Caspase-3/7 induction in CHO-K1 cells by small molecules, qHTS assay (AID 1346980); further: nearly all actives have a fitted effect of over 15% in size
How it was run: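 Luminescent Caspase-Glo 3/7 read (30min, room temperature) quantified apoptosis induction. Cells were wild-type CHO-K1, treated with compound for 17hr at 37 C and 5% CO2.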

[5] = Caspase-3/7 induction in HepG2 cells by small molecules, qHTS cell viability counter screen (AID 1346981); further: series mostly up to about 92 µM; nearly all actives have a fitted effect of over 30% in size
How it was run: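 In this quantitative HTS counter screen, compounds delivered in DMSO were left on unmodified HepG2 cells for 16 hr at 37 C. Viability was then determined fluorometrically with CellTiter-Fluor, in parallel with caspase-3/7 induction in the same wells.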

[6] = biological target: Nuclear receptor subfamily 1 group I member 2 (Homo sapiens) (UniProt O75469); test: Human pregnane X receptor (PXR) small molecule agonists, qHTS assay (AID 1346982); further: nearly all actives have a fitted effect of over 35% in size; further: potency means the concentration at half of the fitted maximal effect
How it was run: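 Reporter HepG2 cells expressing PXR-Luc are cultured in charcoal-stripped FBS (5%), treated with compounds for 24 hr at 37 C, and assayed by ONE-Glo luminescence after 30 min at room temperature.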

[7] = biological target: Cytochrome P450 2D6 (Homo sapiens) (UniProt P10635); test: Cytochrome P450 Family 2 Subfamily D Member 6 (CYP2D6) small molecule antagonists: luciferase reporter qHTS assay (AID 1671196); further: nearly all actives have a fitted effect of over 50% in size; further: potency means the concentration at half of the fitted maximal effect
How it was run: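 Test chemicals meet CYP2D6 plus proluciferin substrate (10 min, RT); NADPH regenerating solution then drives turnover for 1 h. Detection reagent halts the reaction; luminescence measured after 20 min.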

[8] = biological target: Cytochrome P450 2C19 (Homo sapiens) (UniProt P33261); test: Cytochrome P450 Family 2 Subfamily C Member 19 (CYP2C19) small molecule antagonists: luciferase reporter qHTS assay (AID 1671197); further: nearly all actives have a fitted effect of over 65% in size; further: potency means the concentration at half of the fitted maximal effect
How it was run: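 Luminescent readout of CYP2C19 activity: luciferin product detected 20 min after adding detection reagent. Before that, compound and enzyme-substrate mix preincubated 10 min at room temperature; NADPH-regenerating system started a 1 h, 37C reaction. Ketoconazole as positive control.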

[9] = biological target: Cytochrome P450 1A2 (Homo sapiens) (UniProt P05177); test: Cytochrome P450 Family 1 Subfamily A Member 2 (CYP1A2) small molecule antagonists: luciferase reporter qHTS assay (AID 1671199); further: nearly all actives have a fitted effect of over 50% in size; further: potency means the concentration at half of the fitted maximal effect
How it was run: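 Steps: enzyme-substrate mix dispensed; test compounds and furafylline control pinned in; 10 min room temperature; NADPH regeneration solution added, 1 h; reaction stopped with luciferin detection reagent; luminescence read after 20 min.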

[10] = biological target: Voltage-gated inwardly rectifying potassium channel KCNH2 (Homo sapiens) (UniProt Q12809); test: Human Ether-a-go-go-Related Gene (hERG) channel small molecule antagonists: fluorescence cell-based qHTS assay (AID 1671200);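 further: hERG-expressing U2OS cells given a thallium stimulus after FluxOR II dye loading; series mostly up to about 77 µM; nearly all actives have a fitted effect of over 50% in size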
How it was run: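 Quantitative HTS in hERG-U2OS cells: thallium entry through the channel reports activity, read as continuous 480/540 nm fluorescence over 2 min after stimulus addition.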

[11] = biological target: Cytochrome P450 3A4 (Homo sapiens) (UniProt P08684); test: Cytochrome P450 Family 3 Subfamily A Member 4 (CYP3A4) small molecule antagonists: luciferase reporter qHTS assay (AID 1671201)
How it was run: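 Inhibition of CYP3A4 is measured as loss of light: the enzyme converts a proluciferin substrate to luciferin, detected luminescently. Reaction ran 1 h at room temperature with NADPH regeneration after a 10 min compound preincubation.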

[12] = biological target: Nuclear receptor subfamily 1 group I member 2 (Rattus norvegicus) (UniProt Q9R1A7); test: Rat pregnane X receptor (rPXR) activation by small molecules, qHTS assay (AID 1346983); conditions: rPXR luciferase reporter cells, One-Glo luminescence, 24 h; stronger effect = higher value; further: nearly all actives have a fitted effect of over 20% in size
How it was run: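 Luminescent readout (One-Glo luciferase, 30 min room temperature) followed 24 hr compound treatment at 37 C of rPXR cells plated 2,000 per well and preincubated 5hr; qHTS format with compounds delivered in DMSO.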

[13] = biological target: Nuclear receptor subfamily 1 group I member 2 (Homo sapiens) (UniProt O75469); test: CYP3A4 induction through human pregnane X receptor (PXR) by small molecules, qHTS assay (AID 1346984); further: nearly all actives have a fitted effect of over 40% in size; further: potency means the concentration at half of the fitted maximal effect
How it was run: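 Induction measured in HepG2-based DPX-2 cells co-expressing human PXR and a CYP3A4 promoter-driven luciferase. After a 24-hour compound exposure, cells received CYP3A4 luciferin substrate at 3uM final for 3 hours, and light output was then recorded.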

[14] = biological target: Nuclear receptor subfamily 1 group I member 2 (Homo sapiens) (UniProt O75469); test: Human pregnane X receptor (PXR) activation by small molecules, qHTS assay (AID 1346985); further: nearly all actives have a fitted effect of over 40% in size
How it was run: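 DPX-2 cells (HepG2 co-transfected with a PXR response element and a CYP3A4-promoter luciferase construct) were seeded at 2,000 per well, rested 5 hr at 37C, then exposed to DMSO-dissolved compounds for 24 hr. Activation was read as luciferase luminescence.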

[15] = biological target: Cytochrome P450 2C9 (Homo sapiens) (UniProt P11712); test: Cytochrome P450 Family 2 Subfamily C Member 9 (CYP2C9) small molecule antagonists: luciferase reporter qHTS assay (AID 1671198)
How it was run: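 Enzyme-substrate mix preincubated with compound 10 min at room temperature; reaction started with NADPH regeneration solution, 1 h 37C. Luminescent luciferin product read after 20 min detection reagent.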

Chain of Cytochrome P450 2C19 (Homo sapiens) (P33261 whole entry, looked up): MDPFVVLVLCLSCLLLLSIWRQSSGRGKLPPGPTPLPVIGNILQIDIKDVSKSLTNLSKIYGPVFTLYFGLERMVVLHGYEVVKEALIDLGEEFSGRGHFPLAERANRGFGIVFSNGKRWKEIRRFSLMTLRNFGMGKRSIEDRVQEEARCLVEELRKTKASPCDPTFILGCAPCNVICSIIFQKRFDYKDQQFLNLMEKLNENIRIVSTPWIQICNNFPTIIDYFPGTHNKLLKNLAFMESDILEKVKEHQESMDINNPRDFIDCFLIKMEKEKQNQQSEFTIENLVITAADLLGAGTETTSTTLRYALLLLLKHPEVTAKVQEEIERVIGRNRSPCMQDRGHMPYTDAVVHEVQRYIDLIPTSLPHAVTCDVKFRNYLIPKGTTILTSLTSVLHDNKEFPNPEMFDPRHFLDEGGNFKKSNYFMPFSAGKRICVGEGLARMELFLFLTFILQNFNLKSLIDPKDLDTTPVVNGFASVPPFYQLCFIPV
Chain of Cytochrome P450 2C9 (Homo sapiens) (P11712 whole entry, looked up): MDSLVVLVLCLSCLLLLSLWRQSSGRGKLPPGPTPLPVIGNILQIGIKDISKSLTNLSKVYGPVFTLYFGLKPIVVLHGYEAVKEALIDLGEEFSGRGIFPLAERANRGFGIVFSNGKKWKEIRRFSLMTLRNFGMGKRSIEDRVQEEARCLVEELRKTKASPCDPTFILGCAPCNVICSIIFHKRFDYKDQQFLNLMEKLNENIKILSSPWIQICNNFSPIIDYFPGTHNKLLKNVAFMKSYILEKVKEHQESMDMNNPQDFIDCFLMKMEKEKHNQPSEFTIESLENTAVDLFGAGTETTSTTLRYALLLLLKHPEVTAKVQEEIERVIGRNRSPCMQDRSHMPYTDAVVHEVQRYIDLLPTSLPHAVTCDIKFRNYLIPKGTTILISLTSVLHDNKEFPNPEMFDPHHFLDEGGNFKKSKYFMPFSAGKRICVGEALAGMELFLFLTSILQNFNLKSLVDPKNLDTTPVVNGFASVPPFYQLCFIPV
Chain of Nuclear receptor subfamily 1 group I member 2 (Rattus norvegicus) (Q9R1A7 whole entry, looked up): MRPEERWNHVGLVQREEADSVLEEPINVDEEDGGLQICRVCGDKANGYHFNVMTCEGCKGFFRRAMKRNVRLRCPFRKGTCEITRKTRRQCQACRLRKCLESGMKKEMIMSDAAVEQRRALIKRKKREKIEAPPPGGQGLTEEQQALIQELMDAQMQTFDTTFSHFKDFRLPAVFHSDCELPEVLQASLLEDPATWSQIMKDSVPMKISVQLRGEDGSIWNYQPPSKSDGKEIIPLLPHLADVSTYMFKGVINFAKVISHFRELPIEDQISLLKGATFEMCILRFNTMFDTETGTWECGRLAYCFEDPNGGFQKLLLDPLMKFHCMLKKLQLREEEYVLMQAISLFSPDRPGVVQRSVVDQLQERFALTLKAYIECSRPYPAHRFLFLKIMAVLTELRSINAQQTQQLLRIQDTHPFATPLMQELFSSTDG
Chain of Cytochrome P450 1A2 (Homo sapiens) (P05177 whole entry, looked up): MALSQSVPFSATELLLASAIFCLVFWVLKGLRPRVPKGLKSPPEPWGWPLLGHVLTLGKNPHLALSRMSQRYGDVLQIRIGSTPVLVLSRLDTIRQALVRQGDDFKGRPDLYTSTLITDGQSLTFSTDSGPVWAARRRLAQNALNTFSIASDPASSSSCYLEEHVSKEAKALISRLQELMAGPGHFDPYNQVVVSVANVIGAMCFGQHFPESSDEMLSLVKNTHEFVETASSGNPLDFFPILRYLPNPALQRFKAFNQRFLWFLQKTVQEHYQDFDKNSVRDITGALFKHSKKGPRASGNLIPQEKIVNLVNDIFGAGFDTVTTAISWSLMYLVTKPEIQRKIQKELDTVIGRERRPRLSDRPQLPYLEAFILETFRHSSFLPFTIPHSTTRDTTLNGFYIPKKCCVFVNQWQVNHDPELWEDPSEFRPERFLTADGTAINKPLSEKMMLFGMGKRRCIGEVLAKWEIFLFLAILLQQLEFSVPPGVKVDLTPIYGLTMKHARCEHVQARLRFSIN
Chain of Nuclear receptor subfamily 1 group I member 2 (Homo sapiens) (O75469 whole entry, looked up): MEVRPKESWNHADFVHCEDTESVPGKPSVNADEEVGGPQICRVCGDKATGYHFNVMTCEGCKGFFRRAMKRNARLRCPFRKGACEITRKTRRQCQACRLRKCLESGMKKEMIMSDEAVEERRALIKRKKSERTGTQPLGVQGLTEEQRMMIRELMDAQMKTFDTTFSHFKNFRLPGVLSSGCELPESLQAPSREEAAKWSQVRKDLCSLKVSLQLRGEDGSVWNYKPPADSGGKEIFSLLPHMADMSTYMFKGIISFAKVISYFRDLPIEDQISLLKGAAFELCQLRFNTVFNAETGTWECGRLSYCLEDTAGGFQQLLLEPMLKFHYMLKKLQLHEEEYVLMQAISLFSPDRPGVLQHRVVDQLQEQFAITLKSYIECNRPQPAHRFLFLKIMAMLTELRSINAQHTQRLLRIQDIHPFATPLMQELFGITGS
Chain of Cytochrome P450 3A4 (Homo sapiens) (P08684 whole entry, looked up): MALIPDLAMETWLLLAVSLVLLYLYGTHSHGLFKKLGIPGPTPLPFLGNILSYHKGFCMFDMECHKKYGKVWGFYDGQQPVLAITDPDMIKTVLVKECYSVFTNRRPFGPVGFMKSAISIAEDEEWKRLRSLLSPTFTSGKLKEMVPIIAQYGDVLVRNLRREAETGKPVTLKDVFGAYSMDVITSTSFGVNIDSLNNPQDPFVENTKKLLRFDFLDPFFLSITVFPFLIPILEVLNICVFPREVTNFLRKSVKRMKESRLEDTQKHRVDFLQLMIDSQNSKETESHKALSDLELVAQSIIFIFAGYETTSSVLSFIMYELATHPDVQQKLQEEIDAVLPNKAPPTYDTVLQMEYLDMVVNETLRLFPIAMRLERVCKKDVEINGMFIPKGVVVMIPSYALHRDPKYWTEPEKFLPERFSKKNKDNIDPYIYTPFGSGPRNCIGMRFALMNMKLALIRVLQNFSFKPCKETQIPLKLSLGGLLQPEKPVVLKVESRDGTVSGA
Chain of Cytochrome P450 2D6 (Homo sapiens) (P10635 whole entry, looked up): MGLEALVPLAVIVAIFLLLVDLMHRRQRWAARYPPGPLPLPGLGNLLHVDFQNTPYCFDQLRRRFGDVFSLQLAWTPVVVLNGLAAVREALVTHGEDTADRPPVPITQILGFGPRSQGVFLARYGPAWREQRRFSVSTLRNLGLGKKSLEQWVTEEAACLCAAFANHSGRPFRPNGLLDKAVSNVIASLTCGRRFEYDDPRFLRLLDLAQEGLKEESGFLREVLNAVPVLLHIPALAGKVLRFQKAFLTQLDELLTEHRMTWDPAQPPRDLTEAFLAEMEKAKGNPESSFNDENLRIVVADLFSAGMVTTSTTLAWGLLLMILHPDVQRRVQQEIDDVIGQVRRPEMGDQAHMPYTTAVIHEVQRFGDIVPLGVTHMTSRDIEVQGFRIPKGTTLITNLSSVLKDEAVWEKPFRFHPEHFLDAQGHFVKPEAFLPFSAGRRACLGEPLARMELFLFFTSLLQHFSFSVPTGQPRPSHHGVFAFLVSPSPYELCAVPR
Chain of Voltage-gated inwardly rectifying potassium channel KCNH2 (Homo sapiens) (Q12809 whole entry, looked up): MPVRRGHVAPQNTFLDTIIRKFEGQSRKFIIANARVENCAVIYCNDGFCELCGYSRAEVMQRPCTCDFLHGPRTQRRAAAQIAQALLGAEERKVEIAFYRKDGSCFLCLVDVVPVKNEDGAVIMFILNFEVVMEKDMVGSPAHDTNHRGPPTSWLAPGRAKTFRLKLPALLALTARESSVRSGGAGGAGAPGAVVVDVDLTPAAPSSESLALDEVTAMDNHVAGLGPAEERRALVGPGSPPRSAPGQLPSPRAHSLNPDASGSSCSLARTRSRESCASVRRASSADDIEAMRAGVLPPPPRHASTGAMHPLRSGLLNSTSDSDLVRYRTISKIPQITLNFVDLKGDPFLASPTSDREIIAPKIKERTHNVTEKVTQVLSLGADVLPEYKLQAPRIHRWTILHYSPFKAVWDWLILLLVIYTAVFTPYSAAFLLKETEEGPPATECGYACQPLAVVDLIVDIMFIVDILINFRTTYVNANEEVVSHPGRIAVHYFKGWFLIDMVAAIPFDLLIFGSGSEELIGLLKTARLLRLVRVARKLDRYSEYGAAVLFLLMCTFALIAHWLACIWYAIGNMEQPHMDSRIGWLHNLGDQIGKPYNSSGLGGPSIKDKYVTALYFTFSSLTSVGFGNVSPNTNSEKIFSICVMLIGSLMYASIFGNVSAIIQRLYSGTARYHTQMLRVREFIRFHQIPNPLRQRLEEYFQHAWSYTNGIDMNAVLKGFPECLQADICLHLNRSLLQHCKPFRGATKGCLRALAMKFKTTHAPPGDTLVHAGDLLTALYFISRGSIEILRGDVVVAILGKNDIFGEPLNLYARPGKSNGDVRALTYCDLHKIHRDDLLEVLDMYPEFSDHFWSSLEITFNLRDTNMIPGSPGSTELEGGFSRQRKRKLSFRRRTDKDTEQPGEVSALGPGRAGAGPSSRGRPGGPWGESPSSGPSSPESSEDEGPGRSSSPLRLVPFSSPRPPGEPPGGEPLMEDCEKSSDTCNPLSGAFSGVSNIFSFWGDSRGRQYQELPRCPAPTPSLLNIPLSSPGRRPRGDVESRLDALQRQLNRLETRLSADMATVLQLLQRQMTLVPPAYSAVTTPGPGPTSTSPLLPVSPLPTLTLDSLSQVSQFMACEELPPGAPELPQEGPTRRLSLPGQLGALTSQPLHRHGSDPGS

Structure (SMILES)	Potency [1]	Potency [2]	Potency [3]	outcome [4]	Potency [5]	Potency [6]	Potency [7]	Potency [8]	Potency [9]	Potency [10]	Potency [11]	max activation [12]	Potency [13]	outcome [14]	Potency [15]
CCCCCCCCCCN	inactive	inactive	inactive	inactive	inactive	inactive	35.8 µM (active) and 12.6 µM (active)	7.14 µM (active) and 5.64 µM (active)	31.9 µM (active) and 31.7 µM (active)	inactive	inactive				
Cc1ccc(C(C)C)c(O)c1	inactive	inactive	inactive	inactive	inactive	inactive	inactive	71 µM (active) and 34.7 µM (active)	31.7 µM (active) and 15.5 µM (active)	inactive	inactive	-2.47% (inactive)	inactive	inactive	
CC(=O)OCc1ccco1	inactive	60.8 µM (active) and inactive	15.3 µM (active) and inactive	inactive	inactive	60.8 µM (active) and inactive	inactive	70.6 µM (active) and inactive	inactive	inactive	inactive				inactive
CC1(C)OC[C@@H]2O[C@@]3(C(=O)O)OC(C)(C)O[C@H]3[C@@H]2O1	inactive	inactive	inactive	inactive	inactive	inactive	inactive	inactive	inactive		inactive	-1.74% (inactive)	inactive	inactive	inactive
O=c1[nH]cnc2[nH]ncc12	inactive	inactive	inactive	inactive	inactive	inactive	inactive	inactive	inactive	inactive	inactive				
Clc1ccccn1	inactive	inactive	inactive	inactive	inactive	inactive	inactive	inactive	inactive		inactive				
O=C1C(c2[nH]c3ccccc3c2O)=Nc2ccccc21	inactive	inactive	inactive	inactive	inactive	inactive	inactive	inactive	inactive and 34.7 µM (active)	inactive	inactive	3.64% (inactive)	891 nM (active)	inactive	
C=C(C)[C@H]1CC=C(C)C(=O)C1	inactive	inactive	inactive	inactive	inactive	inactive	18.2 µM (active) and inactive	inactive	inactive	inactive	inactive				inactive
N[C@H](Cc1c[nH]c2ccccc12)C(=O)O	inactive	inactive	inactive	inactive	inactive	inactive	inactive	inactive			inactive	-2.63% (inactive)		inactive	inactive
